# Measurements as given in PubChem BioAssay (NCI).
# This is part of a sample that, as a whole, favours compounds with a hit. Of some 83,000 tested, about 20% had one in any assay.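 For each line, cells grew in 96-well plates with the test compound present at a single concentration for 48 hours.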 Activity calls are given as the source filed them. How the source made its calls: active means growth percent below 10; inactive means the rest.
# Tested on: RXF 393 renal
# Experiment: NCI-60 one-dose screen, 48 h (100 = growth as untreated, 0 = no growth, -100 = all killed)
# Settings: 10 µM unless noted
row,Compound,growth
1,Nc1ccc(CCCCc2ccccc2)c(Cl)c1,90.3% (inactive)
2,Nc1ccc(S(=O)(=O)Nc2ccsc2-c2nc(-c3ccccc3)no2)cc1,83.3% (inactive)
3,C=C(CNCCc1ccc(O)cc1)[C@@H]1CC[C@]2(COC3CCCCO3)CC[C@]3(C)[C@H](CC[C@@H]4[C@@]5(C)CCC(NCCO)C(C)(C)[C@@H]5CC[C@]43C)[C@@H]12 (some centres not stated),-88.9% (active)
4,OC(COc1cccc2ccccc12)CN1CCN(c2ccccc2)CC1 (configuration not stated),9.82% (active)
5,Cc1[nH]c(-c2nc3ccccc3[nH]2)c(C)c1C(=O)N1CCc2sccc2C1,101% (inactive)
6,CC(C)n1nc(C#Cc2cccc(NC(=O)c3cccc(C(F)(F)F)c3)c2)c2c(N)ncnc21,-76.8% (active)
7,Cc1cc(NS(=O)(=O)c2ccccc2)c(OS(=O)(=O)c2ccccc2)cc1C,111% (inactive)
8,OCCCCc1nccc2c1[nH]c1ccccc12,65.7% (inactive)
9,C=C(C)[C@@H]1CC[C@]2(CNCCO)CC[C@]3(C)[C@H](CC[C@@H]4[C@@]5(C)CCC(N)[C@@](C)(CO)[C@@H]5CC[C@]43C)[C@@H]12 (some centres not stated),30.2% (inactive)
10,OC(c1cccc(OCc2ccccc2)c1)c1nnc(-c2ccccc2)o1 (configuration not stated),95.5% (inactive)
11,Cl.[Pt].[c-]1ccccc1-c1ccccn1.c1ccc(P(c2ccccc2)C([PH+](c2ccccc2)c2ccccc2)[PH+](c2ccccc2)c2ccccc2)cc1,11.3% (inactive)
12,COc1cc2c(c(OC)c1OC)C(=O)/C(=C/c1cc(C)c(O)c(C)c1)S2,-10.4% (active)
